Data on ten molecules can be found in paper PMC5540273 (PLoS ONE, 2017).

Like-named read-outs stand apart in the source and are kept apart here.

One assay concerns EPHA3. To be noted: concentration: 1 μM, replicates: in singlicate; n = 1.
A further assay relates to EPHA4. To be noted: concentration: 1 μM, replicates: in singlicate; n = 1.
In the next assay the test system is EPHA5. To be noted: concentration: 1 μM, replicates: in singlicate; n = 1.
For another assay, the system named is EPHA6. To be noted: n = 1.
The subject of another assay is EPHA7. To be noted: concentration: 1 μM, replicates: in singlicate; n = 1.
The test system of a further assay is EPHA8. Conditions: concentration: 1 μM, replicates: in singlicate; n = 1.
The subject of the next assay is EPHB1. Conditions: concentration: 1 μM, replicates: in singlicate; n = 1.
Another assay relates to EPHB2. Conditions: concentration: 1 μM, replicates: in singlicate; n = 1.
For a further assay, the system named is EPHB3. Conditions: concentration: 1 μM, replicates: in singlicate; n = 1.
The test system of a further assay is EPHB4. Conditions: concentration: 1 μM, replicates: in singlicate; n = 1.
The test system of another assay is EPHB6. To be noted: concentration: 1 μM, replicates: in singlicate; n = 1.
For a further assay, the system named is ERBB2. To be noted: concentration: 1 μM, replicates: in singlicate; n = 1.
The test system of another assay is ERBB3. Conditions: concentration: 1 μM, replicates: in singlicate; n = 1.
A further assay relates to ERBB4. Conditions: concentration: 1 μM, replicates: in singlicate; n = 1.
The next assay concerns T1, ERK1.
T1 construct: gene MAPK3
To be noted: concentration: 1 μM, replicates: in singlicate; n = 1.

The subject of a further assay is T2, ERK2.
T2 construct: gene MAPK1
Conditions: concentration: 1 μM, replicates: in singlicate; n = 1.

Another assay relates to T3, ERK3.
T3 construct: gene MAPK6
Conditions: concentration: 1 μM, replicates: in singlicate; n = 1.

The next assay relates to T4, ERK4.
T4 construct: gene MAPK4
Conditions: concentration: 1 μM, replicates: in singlicate; n = 1.

A further assay concerns T5, ERK5.
T5 construct: gene MAPK7
To be noted: concentration: 1 μM, replicates: in singlicate; n = 1.

The test system of a further assay is T6, ERK8.
T6 construct: gene MAPK15
To be noted: concentration: 1 μM, replicates: in singlicate; n = 1.

Setting [1] is: concentration: 1 μM, replicates: in singlicate.
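Note: KINOMEscan kinase panel screen.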

In the case of `c1ccc(-c2cc(-c3c[nH]nc3-c3ccccn3)ccn2)cc1` [GW576604], the “%Inh” value was 15% with EPHA3; 0% in the assay on EPHA4; 0% in the assay with EPHA5; 0% in the assay on EPHA6 (setting [1]); 0% in the assay on EPHA7; 0% in the assay on EPHA8. Further, the “%Inh” value was determined as 20% with EPHB1; 0% in the assay on EPHB2; 0% in the assay on EPHB3; 7% with EPHB4; 0% in the assay on EPHB6; 0% in the assay with ERBB2. Further, the “%Inh” value worked out at 16% in the assay on ERBB3; 52% in the assay with ERBB4; 8% with ERK1; 0% with ERK2; 0% in the assay on ERK3; 3% in the assay on ERK4. For the same molecule, the “%Inh” value with ERK5 and in the assay with ERK8 was 0% throughout.

Take `Fc1ccc(-c2nn3c(OCC(F)(F)F)cccc3c2-c2ccncc2)cc1` [GW514784]: the “%Inh” value was 24% in the assay on EPHA3; 3% in the assay on EPHA4; 0% in the assay with EPHA5; 11% in the assay on EPHA6 (setting [1]); 0% in the assay with EPHA7; 13% in the assay on EPHA8. In addition, the “%Inh” value in the assay with EPHB1 amounted to 16%; in the assay on EPHB2 it was 0%; in the assay on EPHB3 it was 6%; in the assay with EPHB4 it was 1%; in the assay with EPHB6, 0%; in the assay on ERBB2, 59%. Besides, the “%Inh” value in the assay with ERBB3 was determined as 29%; with ERBB4, 37%; with ERK1, 0%; in the assay on ERK2 it was 0%; in the assay on ERK3 it was 6%; in the assay on ERK4 it was 9%. Also, the “%Inh” value in the assay on ERK5 and in the assay with ERK8 was 0% in each case.

For `O=C(Nc1n[nH]c2cc(-c3cccc(F)c3)ccc12)C1CC1` [SB-735464], the “%Inh” value in the assay with EPHA3 was 17%; in the assay with EPHA4, 24%; with EPHA5, 0%; with EPHA6 (setting [1]), 14%; with EPHA7, 14%; in the assay with EPHA8, 13%. Also, the “%Inh” value is 0% in the assay with EPHB1; 0% in the assay on EPHB2; 20% with EPHB3; 21% in the assay on EPHB4; 14% with EPHB6; 21% in the assay on ERBB2. Further, the “%Inh” value is reported as 0% in the assay on ERBB3; 7% with ERBB4; 0% in the assay with ERK1; 0% in the assay on ERK2; 0% with ERK3; 0% in the assay on ERK4. Moreover, the “%Inh” value with ERK5 was 8%; in the assay on ERK8 it was 32%.

For the molecule `N#Cc1c(N2CCOCC2)sc(-c2ccn[nH]2)c1-c1ccc(Cl)cc1`, the “%Inh” value in the assay on EPHA3 is given as 11%; in the assay on EPHA4, 0%; in the assay on EPHA5, 16%; in the assay on EPHA6 (setting [1]) it was 27%; with EPHA7 it was 5%; in the assay on EPHA8, 7%. The “%Inh” value with EPHB1 was found to be 14%; in the assay on EPHB2 it was 0%; in the assay with EPHB3 it was 15%; with EPHB4, 12%; with EPHB6, 38%; in the assay with ERBB2, 0%. The “%Inh” value was determined as 22% with ERBB3; 11% in the assay with ERBB4; 0% in the assay with ERK1; 24% in the assay on ERK2; 0% with ERK3; 0% in the assay with ERK4. The entries for the “%Inh” value in the assay on ERK5 and in the assay with ERK8 were 0% and 5%, respectively.

For the molecule `CN1c2ccc(NCc3ccc(F)cc3)cc2-c2c(cnn2C)S1(=O)=O`, the “%Inh” value in the assay with EPHA3, in the assay on EPHA4, in the assay with EPHA5, in the assay on EPHA6 (setting [1]), in the assay on EPHA7 and with EPHA8 was 0% in each case. Further, the “%Inh” value in the assay with EPHB1 is listed as 0%; in the assay with EPHB2 it was 0%; in the assay with EPHB3, 6%; in the assay with EPHB4 it was 0%; in the assay on EPHB6, 0%; with ERBB2, 7%. The “%Inh” value in the assay on ERBB3 is 27%; in the assay on ERBB4, 0%; with ERK1 it was 0%; in the assay on ERK2, 0%; with ERK3, 0%; with ERK4 it was 0%. The “%Inh” value came out at 3% in the assay with ERK5 and 22% in the assay with ERK8.

Turning to `COc1cc(Nc2nccc(N3CCC(NC(=O)c4cccc(NC(C)=O)c4)C3)n2)cc(OC)c1OC` (centres unmarked) [GSK1379754], the “%Inh” value is given as 0% in the assay on EPHA3; 9% in the assay with EPHA4; 6% with EPHA5; 20% in the assay on EPHA6 (setting [1]); 11% in the assay on EPHA7; 26% in the assay on EPHA8. In addition, the “%Inh” value with EPHB1 is reported as 15%; in the assay with EPHB2, 0%; in the assay with EPHB3 it was 17%; in the assay with EPHB4, 12%; in the assay on EPHB6, 78%; with ERBB2, 16%. For the same molecule, the “%Inh” value came out at 0% in the assay on ERBB3; 1% in the assay on ERBB4; 0% in the assay on ERK1; 14% with ERK2; 0% in the assay with ERK3; 1% in the assay on ERK4. The “%Inh” value in the assay with ERK5 and in the assay on ERK8 was 0% throughout.

Consider `Cc1nnc(-c2ccc3occ(-c4ccc(C(C)O)cc4)c3c2)o1` (centres unmarked), for which the “%Inh” value amounted to 0% in the assay on EPHA3; 30% in the assay with EPHA4; 0% in the assay with EPHA5; 52% with EPHA6 (setting [1]); 3% with EPHA7; 0% with EPHA8. In addition, the “%Inh” value in the assay on EPHB1 amounted to 9%; in the assay with EPHB2, 15%; in the assay on EPHB3, 12%; in the assay with EPHB4, 13%; in the assay on EPHB6, 15%; with ERBB2 it was 0%. Moreover, the “%Inh” value in the assay on ERBB3 is 9%; in the assay on ERBB4 it was 0%; with ERK1 it was 0%; with ERK2, 0%; with ERK3, 15%; with ERK4, 10%. Further, the “%Inh” value in the assay with ERK5 worked out at 7%; in the assay with ERK8 it was 31%.

`Cc1cccc(-c2nc(Nc3ccc4ncsc4c3)c3ccccc3n2)n1` [GW867588]: the “%Inh” value in the assay with EPHA3 worked out at 22%; in the assay with EPHA4 it was 21%; with EPHA5, 6%; with EPHA6 (setting [1]), 21%; in the assay on EPHA7, 0%; in the assay with EPHA8, 4%. Also, the “%Inh” value in the assay with EPHB1 is given as 30%; with EPHB2 it was 0%; with EPHB3, 22%; with EPHB4, 0%; with EPHB6, 0%; in the assay with ERBB2 it was 6%. For the same molecule, the “%Inh” value in the assay on ERBB3 is listed as 21%; in the assay with ERBB4, 25%; with ERK1, 0%; in the assay on ERK2, 2%; with ERK3 it was 0%; in the assay on ERK4, 0%. The “%Inh” value in the assay with ERK5 and in the assay on ERK8 was 0% in each case.

In the case of `Cl.Oc1cccc(Nc2ccnc3cc(-c4ccncc4)ccc23)c1` [GW494601], the “%Inh” value is given as 76% in the assay with EPHA3; 84% with EPHA4; 95.3% with EPHA5; 88% in the assay on EPHA6 (setting [1]); 0% in the assay on EPHA7; 97% in the assay on EPHA8. For the same molecule, the “%Inh” value with EPHB1 is listed as 96.2%; in the assay with EPHB2, 70%; with EPHB3, 27%; with EPHB4, 94.2%; with EPHB6, 86%; in the assay on ERBB2, 0%. For the same molecule, the “%Inh” value in the assay with ERBB3 was determined as 40%; in the assay with ERBB4, 38%; in the assay on ERK1 it was 0%; with ERK2, 0%; in the assay on ERK3, 2%; with ERK4, 26%. The “%Inh” value in the assay on ERK5 and in the assay on ERK8 was 0% throughout.

Consider `O=c1cc(N2CCOCC2)nc2n(Cc3cccc(Cl)c3Cl)c(C3CC3)nn12` [GSK2358994], for which the “%Inh” value with EPHA3 was determined as 0%; in the assay on EPHA4, 11%; in the assay with EPHA5, 6%; in the assay on EPHA6 (1 µM), 0%; with EPHA7 it was 0%; in the assay with EPHA8, 9%. Further, the “%Inh” value is listed as 0% in the assay with EPHB1; 0% in the assay with EPHB2; 7% in the assay with EPHB3; 3% in the assay on EPHB4; 33% with EPHB6; 0% in the assay on ERBB2. The “%Inh” value with ERBB3 amounted to 9%; with ERBB4 it was 0%; in the assay with ERK1, 0%; in the assay with ERK2, 11%; in the assay with ERK3, 0%; in the assay on ERK4, 0%. Moreover, the “%Inh” value worked out at 0% with ERK5 and 13% with ERK8.
